# Records with an inconclusive call do not appear. A call without a number means that no potency is given here. Activity calls are given as the source filed them. The call rests on the fitted dose curve; in most records, active means well fitted cell-killing curve with a large enough effect in the repeat runs; inconclusive means weak or mixed curves, or effect the other way; inactive means no such curve, though single readings can be large or run the other way.
# Experiment: qHTS assay to identify small molecule agonists of the estrogen receptor alpha (ER-alpha) signaling pathway in the presence of an antagonist - cell viability counter screen (AID 1259386);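 further: cells exposed to compounds for 22 h at 37 °C before the viability read; nearly all actives have a fitted effect of over 30% in size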
# Details: VM7Luc4E2 viability, CellTiter-Fluor fluorescence, 22 h; series mostly up to 92.4 µM
# From the text: National Center for Advancing Translational Sciences [NCATS]
# NIH Chemical Genomics Center [NCGC]
# U.S. Environmental Protection Agency [EPA]
# National Institutes of Environmental Health Sciences [NIEHS]
# National Toxicology Program [NTP]
# U.S. Food and Drug Administration [FDA]
# Estrogen receptor (ER), a member of nuclear hormone receptor plays an important role in development, metabolic homeostasis and reproduction. Two subtypes of ER, ER-alpha and ER-beta, have similar expression patterns with some uniqueness in both types. Endocrine disrupting chemicals (EDCs) and their interactions with steroid hormone receptors like ER causes disruption of normal endocrine function. Therefore, it is important to understand the effect of environmental chemicals in ER signaling pathway. For identifying ER agonists, VM7Luc4E2 cell line has been used in the current assay.
# VM7Luc4E2 cell line (provided by Denison MS, University of California) endogenously expresses full-length ER-alpha and is stably transfected with a plasmid containing four estrogen responsive elements (ERE) upstream of a luciferase reporter gene. This current screening for measuring luciferase reporter gene activity using VM7Luc4E2 cells against Tox21 10K library collection is a confirmation study on agonist mode screening in presence of ER-antagonist (ICI-182,780) at 10.0nM final concentration. The cytotoxicity of the compounds was tested in parallel by measuring the cell viability using CellTiter-Fluor assay system (Promega, Madison, WI) in the same wells.
# Tox21 Assay Protocol Summary:
# VM7Luc4E2 cells were cultured in phenol red free assay medium containing 10% charcoal stripped FBS for 5 days prior to the assay. The cells were dispensed at 4,000 cells in 4uL of assay medium per well into white wall/solid-bottom 1536-well plates (Corning Life Sciences, Corning, NY) using a Multidrop Combi (Thermo Fisher Scientific Inc., Waltham, MA) dispenser. After the assay plates were incubated at 37C and 5% CO2 for 24hr, 1uL of 10.0nM (final concentration) ICI-182,780 or assay buffer was added using two separate tips of Flying Reagent Dispenser (FRD, Aurora Discovery, San Diego, CA). Then 23nL of compounds dissolved in DMSO at 15 concentrations and positive controls or DMSO only was transferred to the assay plates by a Pintool station (Wako, San Diego, CA). The assay plates were incubated at 37C and 5% CO2 for 22hr. After 21hr incubation at 37C, 1uL/well CellTiter-Fluor reagent (Promega Corporation, Madison, WI) was added to each well using FRD and after 1hr incubation at 37C and 5% CO2, the fluorescence signal was measured on ViewLux plate reader (PerkinElmer, Shelton, CT).
# Potency means the concentration at half of the fitted maximal effect.
row,SMILES,Potency
1,Cc1ccccc1CO[C@@H]1C[C@@]2(C(C)C)CC[C@]1(C)O2,inactive
2,Cc1nc(N)nc(N)n1,inactive
3,CC(C(=O)c1ccccc1)N(C)C (stereo not given),inactive
4,c1cc2c(c(N3CCNCC3)c1)OCCO2,inactive
5,CN1CCC(O)(c2ccc(F)cc2)C(C(=O)c2ccc(F)cc2)C1 (stereo not given),inactive
6,CCCSC(=O)N(CCC)CCC,inactive
7,CCOP(=S)(OCC)SCSP(=S)(OCC)OCC,inactive
8,CN/C(=N\[N+](=O)[O-])NCC1CCOC1 (stereo not given),inactive
9,COC(=O)C(c1ccccc1)C1CCCCN1 (stereo not given),inactive
10,ClC(Cl)Br,inactive
11,O=C1OC(CCN2CCCCC2)OC1(c1ccccc1)c1ccccc1 (stereo not given),inactive
12,OC(Cn1cncn1)(c1ccc(F)cc1)c1ccccc1F (stereo not given),inactive
13,CNCC(=O)c1ccc(O)c(O)c1,inactive
14,O=P(O)(Oc1ccccc1)Oc1ccccc1,inactive
15,OC(c1ccccc1)(c1ccccc1)C1CCNCC1,inactive
16,COc1cccc2c1cc([N+](=O)[O-])c1c(C(=O)O)cc3c(c12)OCO3,61.1 µM (active)
17,CCOC(=O)CP(=O)(OCC)OCC,inactive
18,CC(=O)C(Cl)Cl,inactive
19,N#CC(CCc1ccc(Cl)cc1)(Cn1cncn1)c1ccccc1 (stereo not given),61.1 µM (active)
20,O=C(N[C@H]1CN2CCC1CC2)c1cc2ccoc2cn1,inactive

row,SMILES,Potency
1,C[N+](=O)[O-],inactive
2,CNC(=O)Oc1ccccc1C1OCCO1,inactive
3,O=C(Cc1ccccc1)OCc1ccccc1,inactive
4,CCOP(=S)(Oc1cnc(C(C)(C)C)nc1)OC(C)C (stereo not given),inactive
5,COC(=O)c1c(C(F)F)nc(C(F)(F)F)c(C2=NCCS2)c1CC(C)C,inactive
6,CC(C=O)Cc1ccc2c(c1)OCO2 (stereo not given),inactive
7,N#Cc1ccncc1,inactive
8,CCCCOP(=O)(O)OCCCC,inactive
9,COP(=S)(OC)Oc1ccc(S(N)(=O)=O)cc1,inactive
10,COC(=O)c1ccccc1S(=O)(=O)NC(=O)Nc1nc(C)cc(C)n1,inactive
11,C=CCC1=C(C)[C@@H](OC(=O)[C@@H]2[C@@H](C=C(C)C)C2(C)C)CC1=O,48.6 µM (active)
12,CN(C)CCc1ccc(O)cc1,inactive
13,[Cl][Sn]([Cl])([Cl])[Cl],inactive
14,C=CC1CC=CCC1 (stereo not given),inactive
15,C#C[C@]1(O)C=C[C@H]2[C@@H]3CCC4=CC(=O)CC[C@@H]4[C@H]3CC[C@@]21CC,inactive
16,CC(COc1ccc(Oc2ccccc2)cc1)Oc1ccccn1 (stereo not given),inactive
17,N#CCNCC#N,inactive
18,CCC/C(=N\OCC)C1=C(O)CC(CC(C)SCC)CC1=O (stereo not given),inactive
19,O=S(=O)(O)C(F)(F)C(F)(F)C(F)(F)C(F)(F)C(F)(F)C(F)(F)F,inactive
20,Cc1coc2c1CCC(C)C2 (stereo not given),inactive
